Data published in the supplement of paper PMC6555819.

What was measured:
Test in all cases: PBM binding z-score (relative to random genomic background probes); higher = stronger binding; sequences stand for … in GC…GCGATTGACAGCGTAGAATGAAGG
[1] = tested on: FXR:RXRa (NR concentration 270 nM, RXRa partner concentration 90 nM)
Outline: (§1)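 Random background probes are the reference for binding z-scores. These scores derive from regression-normalized fluorescence on custom Agilent 4×180K protein-binding microarrays incubated 1 h with ligand-free nuclear receptor dimers. Binding was detected with antibodies against each partner (one per run).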

[2] = tested on: LXRa:RXRa (NR concentration 270 nM, RXRa partner concentration 90 nM)
Outline: as §1

[3] = tested on: LXRa homodimer (NR concentration 270 nM)
Outline: as §1

[4] = tested on: LXRb:RXRa (NR concentration 270 nM, RXRa partner concentration 90 nM)
Outline: as §1

[5] = tested on: LXRb homodimer (NR concentration 270 nM)
Outline: as §1

[6] = tested on: PPARa:RXRa (NR concentration 270 nM, RXRa partner concentration 90 nM)
Outline: as §1

[7] = tested on: PPARg:RXRa (NR concentration 180 nM, RXRa partner concentration 90 nM)
Outline: as §1

[8] = tested on: PPARg:RXRa 270nM:90nM, anti-RXR (NR concentration 270 nM, RXRa partner concentration 90 nM)
Outline: as §1

[9] = tested on: PPARg:RXRa 30nM:10nM, anti-RXR (NR concentration 30 nM, RXRa partner concentration 10 nM)
Outline: as §1

[10] = tested on: PPARg:RXRa 90nM:30nM, anti-RXR (NR concentration 90 nM, RXRa partner concentration 30 nM)
Outline: as §1

[11] = tested on: PPARg:RXRa DBDmut IVT, anti-RXR (DBD mutation: RXRa K156A/R161A, NR concentration 270 nM, RXRa partner concentration 90 nM)
Outline: as §1

[12] = tested on: PPARg:RXRa IVT, anti-PPARg (NR concentration 270 nM, RXRa partner concentration 90 nM)
Outline: as §1

[13] = tested on: PPARg DBDmut:RXRa IVT, anti-PPARg (DBD mutation: PPARg1 K132A/R137A, NR concentration 270 nM, RXRa partner concentration 90 nM)
Outline: as §1

[14] = tested on: PPARg DBDmut IVT, anti-PPARg (DBD mutation: PPARg1 K132A/R137A, NR concentration 270 nM)
Outline: as §1

[15] = tested on: PPARg homodimer (NR concentration 180 nM)
Outline: as §1

[16] = tested on: PXR:RXRa (NR concentration 270 nM, RXRa partner concentration 90 nM)
Outline: as §1

[17] = tested on: PXR homodimer (NR concentration 270 nM)
Outline: as §1

[18] = tested on: RARa:RXR (NR concentration 270 nM, RXRa partner concentration 90 nM)
Outline: as §1

[19] = tested on: RARa homodimer (NR concentration 270 nM)
Outline: as §1

[20] = tested on: RARb:RXRa (NR concentration 270 nM, RXRa partner concentration 90 nM)
Outline: as §1

Sequence | PBM binding z-score [1] | PBM binding z-score [2] | PBM binding z-score [3] | PBM binding z-score [4] | PBM binding z-score [5] | PBM binding z-score [6] | PBM binding z-score [7] | PBM binding z-score [8] | PBM binding z-score [9] | PBM binding z-score [10] | PBM binding z-score [11] | PBM binding z-score [12] | PBM binding z-score [13] | PBM binding z-score [14] | PBM binding z-score [15] | PBM binding z-score [16] | PBM binding z-score [17] | PBM binding z-score [18] | PBM binding z-score [19] | PBM binding z-score [20]
ACCAGCAGGCCAAGTTTGGGTCACTCAAACAAAG | 0.266 | -0.108 | -0.521 | 0.635 | -0.887 | 1.31 | -0.217 | 0.223 | -0.767 | -0.323 | -0.512 | 0.814 | -0.754 | -1.36 | 0.25 | 0.747 | -0.419 | 1.27 | -0.97 | 1.89
CGTCCAAGGTCAAAGGTGAGTGAAGAGATGACGG | 7.3 | 5.66 | 0.771 | 4.65 | 1.11 | 6.66 | 8.58 | 7.77 | 5.88 | 7.38 | 4.29 | 5.13 | 0.48 | -0.248 | 2.01 | 5.5 | 1.01 | 7.17 | 1.07 | 5.55
GCTATTAGTTGAAAGGGCTACCGAATGATTCTCG | -0.348 | -0.291 | -0.117 | -0.32 | -0.468 | 0.0178 | 0.531 | 1.52 | 0.317 | 1.21 | 0.511 | -0.182 | -0.304 | 0.104 | 0.707 | -0.465 | -0.174 | -0.0219 | 0.6 | 0.408
ATATTTAGGTTAGCTGGGGTCATTCAGACTAGGC | 4.36 | 5.53 | 3.69 | 4.89 | 2.59 | 4.96 | 4.2 | 4.63 | 1.88 | 3.88 | 5.87 | 4.88 | 2.64 | 2.22 | 3.24 | 6.14 | 5.08 | 5.14 | 3.11 | 3.21
CCTTACGGGTCACGAGTTTATAGCACGACGAGCG | 6.13 | 3.82 | 0.393 | 3.41 | 0.252 | 5.25 | 5.99 | 5.87 | 2.81 | 4.64 | 4.46 | 5.06 | 0.736 | 0.94 | 2.53 | 4.8 | 2 | 4.85 | 0.68 | 4.27
AGAATTAGGTTACCAAAGATCAGGGAAACGCTTG | 0.207 | 4.78 | 0.162 | 1.15 | -0.0791 | 2.9 | 3.46 | 3.45 | 1.37 | 2.53 | 6.61 | 6.16 | 1.54 | 0.973 | 1.54 | 0.000566 | 0.073 | 0.336 | 1 | 1.25
ATCGAAATGTCGACGAGGTGAGTATACACCGTTT | -0.0573 | -0.263 | -0.442 | -0.0135 | -0.0075 | 0.206 | 0.897 | -0.108 | 0.151 | -0.0963 | -0.343 | 0.676 | 0.668 | 0.692 | -0.253 | -0.067 | 0.0399 | 0.312 | -0.025 | 0.403
TAGCCTAGGTCATGGGCCAGTACACCACGCGAAC | 4.77 | 3.08 | 0.269 | 2.41 | 0.439 | 4.05 | 3.9 | 3.76 | 1.09 | 2.8 | 1.78 | 3.17 | 1.24 | -0.494 | 1.72 | 1.62 | -0.215 | 2.77 | 0.343 | 3.92
TGAATGAGATTATAAGATCAGGGAACGTTGCAAA | -0.81 | -0.599 | -0.661 | -0.508 | -0.369 | -0.202 | 0.324 | 0.0746 | 0.527 | 0.406 | -1.28 | -0.236 | 0.555 | 0.576 | -1.31 | -0.518 | -0.193 | -0.548 | 0.0948 | -1.13
CCGACTGGGGCATTAGGTTACCATAAGCCAGCCC | -0.253 | 0.617 | -0.377 | 0.144 | -1.38 | 1.12 | 2.09 | 2.4 | 0.389 | 1.44 | 4.18 | 4.74 | 1.31 | -0.339 | 0.243 | -0.496 | -0.542 | 0.173 | -0.742 | 0.848
ATACGTAGGTTAGCTGGGGTCATTCAGACTAGGC | 5.03 | 5.91 | 2.24 | 4.72 | 0.757 | 4.24 | 1.72 | 2.91 | 0.452 | 1.55 | 0.981 | 1.51 | 0.0785 | 0.0192 | 1.82 | 6.17 | 4.22 | 5.33 | 0.497 | 2.93
GCTCGGAGGACGAGGTCAGAGCTTTGTCCGTAGA | 1.88 | 1.6 | -0.0578 | 1.38 | -1.38 | 2.9 | 0.449 | 1.04 | -0.495 | 0.269 | -0.0575 | 0.506 | -0.927 | -1.57 | 0.162 | 2.57 | 0.107 | 2.7 | -1.37 | 2.92
TAGCCTAGGTCAGATCGTGCCAGTATACGCTATA | 1.53 | 1.21 | -0.412 | 1.06 | 0.00468 | 1.91 | 0.806 | 0.67 | 0.0687 | 0.244 | 0.562 | 1.66 | 0.149 | -0.175 | -0.159 | 0.82 | -0.569 | 1.23 | -0.542 | 3.18
